Reference: PubChem BioAssay (NCATS)
Results filed as inconclusive are left out. The source made the active and inactive calls. Unless noted, the call rests on the fitted dose curve; in most records, active means well fitted curve in the direction sought with a large enough effect; inconclusive means small, poorly fitted or top-dose-only effect, or another doubt; inactive means no such curve, though single readings can be large; an effect the other way counts as inactive or inconclusive.

Assays:
[1] = Confirmation and Secondary Assay for Modulators of Hemoglobin Beta Chain Splicing at IVS2 705 locus (AID 930);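 further: HeLa cells stably expressing the EGFP-705 splicing reporter; GFP fluorescence per well restored by corrected splicing of the IVS2-705 intron in EGFP; series mostly up to about 46 µM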
How it was run: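 Stable HeLa line with EGFP disrupted by mutant beta-globin intron 2 (705). Overnight attachment, then 2 days of compound at 37C, 5% CO2. Signal: peak GFP intensity summed over objects 5-250 µm.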

[2] = Cell Viability - LYMP2-001 (AID 921); further: series mostly up to about 92 µM; nearly all actives have a fitted effect of over 70% in size
How it was run: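 A lymphoblastoid cell line of human origin was treated with library compounds across a concentration series for 24 hours, and viable cell number was estimated from ATP-driven luciferase light output. Hill modeling gave AC50.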

[3] = MultiTox-Fluor Cytotoxicity Assay - LYMP1-001 - Live Cells (AID 947)
[4] = Cell Viability - LYMP1-002 - Assay at 16 hr (AID 948)
How it was run: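 In this qHTS, lymphoblastoid LYMP1-002 cells (human) receive compounds for 16 hr at 37 C. Viability is taken from CellTiter-Glo ATP luminescence, and AC50 derives from standard Hill fits.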

[5] = MultiTox-Fluor Cytotoxicity Assay - LYMP1-002 - Live Cells (AID 955);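 further: cells exposed to compound for 16 hours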
How it was run: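 Cells were seeded at 2500 per well and incubated 5 hr. Compounds were then added for 16 hr at 37 C, followed by MultiTox-Fluor reagent for 60 min at room temperature and fluorescence reading of viable-cell protease signal.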

[6] = MultiTox-Fluor Cytotoxicity Assay - LYMP1-003 - Dead Cells (AID 961);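 further: cells exposed to compound for 16 h at 37 °C; nearly all actives have a fitted effect of over 70% in size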
How it was run: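 Human lymphoblastoid LYMP1-003 cells (2500/well) were treated with compounds for 16 hr at 37 C in complete medium. Dead-cell protease release was read by bis-AAF-R110 fluorescence (Ex/Em 485/520). AC50 came from Hill fits, normalized to DMSO and 15 uM tetraoctylammonium bromide.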

[7] = Cell Viability - LYMP1-003 - Assay at 24 hr (AID 963)
How it was run: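 Cytotoxicity is scored as a concentration-dependent fall in ATP-linked luciferase signal in human lymphoblastoid LYMP1-003 cells treated 24 hr at 37 C in complete culture medium.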

[8] = Cell Viability - LYMP1-003 - Assay at 40 hr (AID 964); further: series mostly up to about 92 µM; nearly all actives have a fitted effect of over 60% in size
How it was run: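 Luminescent ATP signal (CellTiter-Glo) served as the viability read-out after 40 hr compound treatment of human lymphoblastoid LYMP1-003 cells at 37 C. Decreases in ATP were fitted with the Hill equation to give AC50.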

[9] = Cell Viability - LYMP2-003 (AID 965);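 further: cells exposed to compounds for 24 h before reading; nearly all actives have a fitted effect of over 50% in size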
How it was run: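 qHTS, human lymphoblastoid line, 2500 cells/well, complete medium. 24 h drug, 37 C. ATP-based luminescent readout; Hill-fit AC50.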

[10] = Cell Viability - LYMP2-004 (AID 966); further: nearly all actives have a fitted effect of over 65% in size
How it was run: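 qHTS cytotoxicity: human lymphoblastoid line, 24 hr compound treatment, 37 C, complete medium. Viability read as cellular ATP via luciferase luminescence; tetraoctylammonium bromide served as positive control.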

[11] = Cell Viability - LYMP2-005 (AID 967); further: series mostly up to about 92 µM
How it was run: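 Luciferase-based ATP quantitation served as the viability measure in human lymphoblastoid LYMP2-005 cells exposed to test compounds for 24 h at 37 C in complete culture medium. Potency (AC50) was obtained by fitting concentration-response curves with the Hill equation.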

[12] = Cell Viability - LYMP2-009 (AID 968); further: series mostly up to about 92 µM; nearly all actives have a fitted effect of over 55% in size
[13] = Cell Viability - LYMP2-011 (AID 969); further: nearly all actives have a fitted effect of over 60% in size
How it was run: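 In this qHTS cytotoxicity format, compounds are tested across concentrations on human lymphoblastoid cells in complete medium for 24 hours at 37 C. Viability is taken as cellular ATP measured by luciferase luminescence.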

[14] = Cell Viability - LYMP2-015 (AID 971); further: nearly all actives have a fitted effect of over 55% in size
How it was run: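 Cells are seeded at 2500 per well and incubated 5 hr at 37 C. Compounds are added across a concentration series for 24 hr at 37 C. CellTiter-Glo is added, and luminescence is read after 30 min at room temperature.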

[15] = Cell Viability - LYMP2-017 (AID 972); further: series mostly up to about 92 µM; nearly all actives have a fitted effect of over 55% in size
How it was run: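 Cytotoxicity is scored as a concentration-dependent drop in cellular ATP in a human lymphoblastoid line after 24 hr treatment at 37 C. Values are AC50s from Hill-equation modelling.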

[16] = qHTS Assay for Identification of Small Molecule Agonists for Thrombopoietin (TPO) Signaling Pathway (AID 917)
How it was run: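 Human TPO receptor–transfected Ba/F3 cells (murine, IL-3-dependent) in IL-3-deficient medium; compounds plus TPO at EC50, 26 pM final; 24 hrs, 37 C; GpIIb-luciferase luminescence after 10 min RT detection.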

[17] = target: Muscarinic acetylcholine receptor M1 (Rattus norvegicus) (UniProt P08482); test: qHTS Assay for Antagonists of Acetylcholine Muscarinic M1 Receptor: Kinetic Measurement of Intracellular Calcium Response (AID 943);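 further: Fluo-4 calcium signal as peak divided by basal fluorescence over 4 min; series mostly up to about 35 µM; nearly all actives have a fitted effect of over 75% in size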
How it was run: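 Antagonism is measured as inhibition of the carbachol-evoked calcium rise in CHO cells transfected with rat M1. Cells are dye-loaded, exposed to compound for 10 min, then stimulated with 100 nM carbachol (EC80).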

[18] = target: Muscarinic acetylcholine receptor M1 (Rattus norvegicus) (UniProt P08482); test: qHTS Assay for Antagonists of Acetylcholine Muscarinic M1 Receptor: Measurement of IP-One Response (AID 944); further: nearly all actives have a fitted effect of over 75% in size
How it was run: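 Antagonist mode with rat M1 receptor transfected into CHO cells. Compound is added first for 10 min, carbachol at its EC80 follows for 30 min, and lysis reagents then allow TR-FRET detection of accumulated IP1.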

[19] = target: Pyruvate kinase (Leishmania mexicana) (UniProt Q27686); test: qHTS Validation Assay for Inhibitors of Leishmania Mexicana Pyruvate Kinase (AID 945)
How it was run: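 Mutant LmPYK (E451W), 0.2 nM, plus 0.5 mM PEP and 0.1 mM ADP in 50 mM imidazole pH 7.2 containing 0.01% Tween 20 and 0.05% BSA. Incubated 1 h at room temperature; luminescence via PKLight, normalized to DMSO.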

[20] = target: Pyruvate kinase PKM (Homo sapiens) (UniProt P14618); test: qHTS Assay for Activators of Human Muscle Pyruvate Kinase (AID 954; active means well fitted curve in the direction sought with a large enough effect, not every such curve was filed as active)
How it was run: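 A coupled luminescent readout tracked ATP made from ADP by purified PKM2. Final conditions included 0.1 nM enzyme, PEP and ADP at 0.5 and 0.1 mM, pH 7.2 imidazole buffer with BSA, and a one-hour room-temperature reaction.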

Measured: outcome

Sequence of Muscarinic acetylcholine receptor M1 (Rattus norvegicus) (P08482 whole entry, looked up): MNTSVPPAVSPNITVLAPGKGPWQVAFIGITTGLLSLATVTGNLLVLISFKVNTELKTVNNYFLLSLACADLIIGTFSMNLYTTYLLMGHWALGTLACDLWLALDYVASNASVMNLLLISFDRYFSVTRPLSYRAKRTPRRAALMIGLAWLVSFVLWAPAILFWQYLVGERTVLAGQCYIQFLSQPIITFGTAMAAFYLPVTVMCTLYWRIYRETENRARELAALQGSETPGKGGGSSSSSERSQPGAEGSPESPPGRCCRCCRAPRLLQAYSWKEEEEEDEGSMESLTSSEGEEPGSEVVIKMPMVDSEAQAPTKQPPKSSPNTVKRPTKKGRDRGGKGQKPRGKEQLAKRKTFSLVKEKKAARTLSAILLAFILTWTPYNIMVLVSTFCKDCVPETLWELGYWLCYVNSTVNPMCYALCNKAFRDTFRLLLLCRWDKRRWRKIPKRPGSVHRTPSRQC
Sequence of Pyruvate kinase (Leishmania mexicana) (Q27686 2-499 E452W): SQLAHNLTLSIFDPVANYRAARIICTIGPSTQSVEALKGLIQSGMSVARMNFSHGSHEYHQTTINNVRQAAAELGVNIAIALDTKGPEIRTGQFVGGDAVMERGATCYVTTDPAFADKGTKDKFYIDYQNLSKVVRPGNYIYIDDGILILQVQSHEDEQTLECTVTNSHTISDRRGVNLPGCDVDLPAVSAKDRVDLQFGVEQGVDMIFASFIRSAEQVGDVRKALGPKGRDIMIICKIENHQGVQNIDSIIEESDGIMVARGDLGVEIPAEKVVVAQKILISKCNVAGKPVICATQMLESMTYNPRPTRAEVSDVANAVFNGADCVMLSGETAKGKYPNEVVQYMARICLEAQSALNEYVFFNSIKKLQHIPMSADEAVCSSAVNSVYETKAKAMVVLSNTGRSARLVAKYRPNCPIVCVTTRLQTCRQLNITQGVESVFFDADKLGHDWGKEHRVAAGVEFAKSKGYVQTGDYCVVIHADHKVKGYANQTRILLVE
Sequence of Pyruvate kinase PKM (Homo sapiens) (P14618 whole entry, looked up): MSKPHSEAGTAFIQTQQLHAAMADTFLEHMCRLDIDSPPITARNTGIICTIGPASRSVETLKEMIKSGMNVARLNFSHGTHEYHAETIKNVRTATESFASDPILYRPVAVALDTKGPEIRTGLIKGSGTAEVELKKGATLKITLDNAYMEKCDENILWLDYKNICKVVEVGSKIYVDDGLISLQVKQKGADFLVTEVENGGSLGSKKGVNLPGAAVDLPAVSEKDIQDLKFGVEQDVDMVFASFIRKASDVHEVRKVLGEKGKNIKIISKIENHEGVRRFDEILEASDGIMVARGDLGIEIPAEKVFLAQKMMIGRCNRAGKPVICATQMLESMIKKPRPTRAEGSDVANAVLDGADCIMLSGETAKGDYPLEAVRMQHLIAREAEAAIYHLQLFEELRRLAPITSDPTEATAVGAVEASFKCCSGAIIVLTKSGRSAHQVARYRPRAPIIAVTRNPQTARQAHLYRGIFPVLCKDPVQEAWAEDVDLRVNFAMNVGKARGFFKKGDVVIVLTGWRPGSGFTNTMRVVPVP

CC(N)CCCC(C)(C)O (centres undefined)
inactive: [1]

Cc1cc(=O)[nH]c(=S)[nH]1
not listed: [16] | [17] | [18] | [19] | [20]
inactive: all other assays above

CCCCCC(N)=O
not listed: [1] | [16] | [17] | [18] | [19] | [20]
inactive: all other assays above

CC(=O)Nc1ccccc1
not listed: [16] | [17] | [18] | [19] | [20]
inactive: all other assays above

CC1CC(OC(=O)c2ccccc2O)CC(C)(C)C1 (centres undefined)
not listed: [16] | [17] | [18] | [19] | [20]
inactive: all other assays above

Cc1cccc(C(=O)O)c1O
inactive: [1]

COc1ccc(NS(=O)(=O)c2ccc(N)cc2)nn1
inactive: [1]

CN1C(C)(C)CCCC1(C)C
inactive: [16] | [1] | [17] | [18] | [19] | [20]

Cc1c(N(C)C)c(=O)n(-c2ccccc2)n1C
not listed: [1] | [16] | [17] | [18] | [19] | [20]
inactive: all other assays above

FC(F)(F)C(Cl)Br (centres undefined)
not listed: [1] | [16] | [17] | [18] | [19] | [20]
inactive: all other assays above

O=C1C(c2[nH]c3ccccc3c2O)=Nc2ccccc21
not listed: [1] | [16] | [17] | [18] | [19] | [20]
inactive: all other assays above

NC(=O)CC[C@@H](N)C(=O)O
inactive: [16] | [17] | [18] | [19] | [20]

Cn1c(=O)c2c(ncn2CCO)n(C)c1=O
inactive: [1]

C=CCNC(N)=S
not listed: [1] | [16] | [17] | [18] | [19] | [20]
inactive: all other assays above

Cc1cc(O)cc(C)c1Cl
inactive: [1]

O=C(O)CCCCC1CCSS1 (centres undefined)
not listed: [16] | [17] | [18] | [19] | [20]
inactive: all other assays above

CC(=O)NS(=O)(=O)c1ccc(N)cc1
not listed: [3] | [16] | [17] | [18] | [19] | [20]
inactive: all other assays above

CCCCCC(C)N (centres undefined)
inactive: [1]

NC(N)=NCCN1CCCCCCC1
inactive: [1]

CC(=O)Nc1cccc(O)c1
not listed: [16] | [17] | [18] | [19] | [20]
inactive: all other assays above

CCCCOC(=O)c1ccc(N)cc1
not listed: [16] | [17] | [18] | [19] | [20]
inactive: all other assays above

CC(=O)Nc1ccc(C(=O)O)cc1
not listed: [1] | [14] | [16] | [17] | [18] | [19] | [20]
inactive: all other assays above

Nc1ccc(S(=O)(=O)c2ccc(N)cc2)cc1
not listed: [16] | [17] | [18] | [19] | [20]
inactive: all other assays above

CCCCCCCC(=O)OCC(COC(=O)CCCCCCC)OC(=O)CCCCCCC
not listed: [1] | [16] | [17] | [18] | [19] | [20]
inactive: all other assays above

Cc1cc(C)nc(NS(=O)(=O)c2ccc(N)cc2)n1
not listed: [16] | [17] | [18] | [19] | [20]
inactive: all other assays above

NC(=O)NC1NC(=O)NC1=O (centres undefined)
inactive: [1]

Cc1cc(NC(=O)C2=C(O)c3ccccc3S(=O)(=O)N2C)no1
inactive: [1]

O=C(c1ccccc1)C(O)c1ccccc1 (centres undefined)
not listed: [1] | [16] | [17] | [18] | [19] | [20]
inactive: all other assays above

Cc1ccsc1/C=C/C1=NCCCN1C
inactive: [1]

CC(=O)OCC(COC(C)=O)OC(C)=O
not listed: [16] | [17] | [18] | [19] | [20]
inactive: all other assays above

CCN(CC)C(=O)c1cccc(C)c1
not listed: [16] | [17] | [18] | [19] | [20]
inactive: all other assays above

CCOC(N)=O
inactive: [1]

COc1ccc(O)cc1
not listed: [1] | [16] | [17] | [18] | [19] | [20]
inactive: all other assays above

CCCC(O)C(CC)CO (centres undefined)
not listed: [1] | [16] | [17] | [18] | [19] | [20]
inactive: all other assays above

O=C1c2cccc(O)c2C(=O)c2c(O)cccc21
inactive: [3] | [4] | [5] | [6] | [7] | [8] | [10] | [11] | [12]
